# Measurements published in PubChem BioAssay AID651812 (National Center for Advancing Translational Sciences (NCATS), 2012).
# The campaign covered roughly 2,100 compounds. About 650 (31%) were called active. Roughly 16% stayed inconclusive and do not appear here. This is one part of the list. Unmarked numbers belong to inactive results. The call rests on the fitted dose curve; in most records, active means well fitted inhibition curve with a large enough effect; inconclusive means small, poorly fitted or top-dose-only effect; inactive means flat fitted curve, though single readings scatter.
# Assay: qHTS for inhibitors of Vif-A3G interactions: Cherry picks; further: nearly all actives have a fitted effect of over 80% in size; on activity, negative = fluorescence increase: % of control where 0% means no effect
# Details: HeLa A3G-eYFP + Vif (tagged APOBEC3G with the HIV-1 protein that degrades it), 24 h; Potency: eYFP fluorescence increase; series mostly up to 36.9 µM; activity, negative = fluorescence increase: at the top concentration
# How it was run: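 HeLa cells stably expressing A3G-eYFP and Vif, cultured overnight then exposed to compounds at several concentrations for 24 hours at 37 C, 5% CO2; cellular yellow fluorescence (488 nm ex, 500-530 nm em) imaged on Acumen, MG132 positive control.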
# Potency means the concentration at half of the fitted maximal effect.
SMILES,"activity, negative = fluorescence increase",Potency
CC(C)(C)OC(=O)NC(Cc1ccccc1)C(=O)N1CCC(C(=O)NCC(=O)Nc2ccc(F)cc2)CC1 (configuration not stated),–,18.4 µM (active)
COc1ccc2oc(=Nc3ccccc3)c(-c3nc4ccccc4[nH]3)cc2c1,-27.4% [at 46.1 µM],–
CCCC1=[N+](CC(=O)c2ccc(Br)cc2)CCn2cccc21,-10.6% [at 46.1 µM],–
COc1ccc(/C=C/C=C2\NC(=S)NC2=O)cc1,–,6.51 µM (active)
CC(C)CN(CC(C)C)S(=O)(=O)c1ccc(C(=O)Nc2sc3c(c2C(N)=O)CCN(C(C)C)C3)cc1,–,18.4 µM (active)
COc1ccc(NC(=O)C2Cc3c(-c4cccc(C(C)=O)c4)ccnc3O2)cc1 (configuration not stated),-8.31%,–
CN(C)c1ccc(/C=C/c2ccnc3c(Cl)cccc23)cc1,–,23.1 µM (active)
CCCOc1ccc(N)cc1N,-3.69% [at 46.1 µM],–
O=c1c2ccccc2nc(/C=C/c2ccc([N+](=O)[O-])o2)n1CCCO,–,18.4 µM (active)
Cn1cc(/C=C2\SC(=S)N(NC(=O)c3cccc(Cl)c3)C2=O)c2ccccc21,–,3.66 µM (active)
O=C(Nc1ccc(Cl)cc1)Nc1ccon1,-6.36%,–
COC(=O)CCS(=O)(=O)c1nc(-c2ccccc2)cc(C(F)(F)F)n1,-2.39%,–
O=C1c2cccc3c(N4CCCCC4)ccc(c23)C(=O)N1c1cccc(O)c1,-14.5% [at 46.1 µM],–
CCOC(=O)c1[nH]c(C)c(C(=O)Nc2ccc(C)cc2C)c1C,-4.32%,–
NC(=O)c1cccc(-c2ccnc3c2CC(C(=O)NCc2ccco2)O3)c1 (configuration not stated),-1.78%,–
Cc1cc(C)cc(C(=O)N2CC(=O)Nc3ccccc32)c1,-15.5%,–
Cc1cc(/C=C/c2ccnc3ccccc23)ccc1N(C)C,–,20.6 µM (active)
C/C(CCC(C)C)=N\NC(=S)NCc1ccccc1,4.1% [at 46.1 µM],–
COc1ccc2nc3sc(C(=O)Nc4cc(Cl)c(OC)cc4OC)cc3cc2c1,-23.5% [at 46.1 µM],–
Clc1ccc(/C=N/NC2=Nc3cccc4cccc2c34)cc1,–,18.4 µM (active)
CCC(=O)NC(=S)Nc1cccc(Cl)c1N1CCCC1,-1.38% [at 46.1 µM],–
CC#Cc1cc2c(cc1O)CCC1C2CCC2(C)C(O)CCC12 (configuration not stated),-0.688%,–
O=c1[nH]c(-c2cccnc2)nc2sc(-c3ccccc3)cc12,0.0358%,–

SMILES,"activity, negative = fluorescence increase",Potency
CCCCN(CCCC)S(=O)(=O)c1ccc(C(=O)Nc2sc3c(c2C(N)=O)CCN(CC)C3)cc1,–,29.1 µM (active)
CCOC(=O)C(=Cc1ccc(-n2ccnc2)cc1)C(=O)OCC,-3.07%,–
NNC(=O)c1cc2sccc2s1,-0.459%,–
COc1ccc(OC)c(NC(=O)Cn2cnc3onc(-c4ccc(Cl)cc4)c3c2=O)c1,2.25% [at 46.1 µM],–
CN1CCc2c(sc3c2C(=O)NC(c2ccc(-c4ccc(Cl)cc4)o2)N3)C1 (configuration not stated),–,11.6 µM (active)
CCOC(=O)c1cc(-c2ccccc2C)n(CC2CC(c3ccc(OC)cc3)=NO2)n1 (configuration not stated),-4.85%,–
COC(=O)c1sc(N)c(C(=O)OC)c1COC(=O)c1c(C)noc1C,-2.04%,–
COc1ccc(-c2cc(NC=O)c3ncc(-c4ccc(C(C)=O)cc4)n3c2)cc1OC,1.8%,–
COC(=O)c1sc2cc([N+](=O)[O-])cc(SCC(C)C)c2c1N,–,16.4 µM (active)
CC(=O)Oc1ccc(N2C(=O)c3cccc4c([N+](=O)[O-])ccc(c34)C2=O)cc1,–,1.46 µM (active)
O=C1/C(=C\c2cc([N+](=O)[O-])ccc2O)SC(=S)N1Cc1ccc(Cl)cc1,–,18.4 µM (active)
CCOC(=O)c1cnc(-n2nc(C)cc2C)nc1NNc1nc(-c2ccccc2)cc(-c2ccccc2)n1,-0.776% [at 46.1 µM],–
COc1ccc(-n2c(O)c(/C=N/NS(=O)(=O)c3cc(C)ccc3C)c3ccccc3c2=O)cc1OC,–,16.4 µM (active)
CCN(CC)c1nc(C)c(C(=S)Nc2cc([N+](=O)[O-])ccc2Cl)s1,7.74% [at 46.1 µM],–
O=C(NC(=S)N1CCc2ccccc21)c1ccco1,6.64% [at 46.1 µM],–
O=S(=O)(Nc1cccc2ncccc12)c1cccs1,-9.28%,–
O=C(c1ccccc1F)n1c2c(c3ccccc31)CCCC2,1.62%,–
Cc1cc(N2CCN(C)CC2)ccc1NC(=O)c1c2c(nc3ccccc13)CCN(Cc1ccccc1)C2,0.0382%,–
CSc1nc2ccccc2cc1/C=C(\C#N)c1ccccc1,-8.54%,–
COc1ccc(/C=N/NC(=O)c2cc(OC)c(OC)c(OC)c2)cc1CN1CCc2cc(OC)c(OC)cc2C1C (configuration not stated),-2.3%,–
O=[N+]([O-])c1ccc(N/N=C/c2sc(N3CCOCC3)nc2-c2ccccc2)c(S(=O)(=O)Nc2ccccc2Cl)c1,–,11.6 µM (active)
Cc1ccc(/C=C/c2ccc(N(C)C)cc2)[n+](C)c1,–,14 µM (active)
CC(C)Cn1c(N)c(C(=O)COC(=O)c2ccc([N+](=O)[O-])o2)c(=O)n(C)c1=O,-6.45%,–

SMILES,"activity, negative = fluorescence increase",Potency
CC1C/C(=N\NC(N)=S)c2cc(Cl)ccc2S1 (configuration not stated),6.57% [at 46.1 µM],–
COc1cc(/C=C2\SC(=Nc3cccnc3)NC2=O)cc(OC)c1OC,-29.3% [at 46.1 µM],–
COc1ccc2nc(N3C(=O)/C(=C/c4ccccc4)NC3=S)sc2c1,–,3.66 µM (active)
CCCCN1C(=O)c2cccc3cc(O)cc(c23)C1=O,–,16.4 µM (active)
Cc1cc(SCC(=O)c2cccs2)nc2ccccc12,-1.59% [at 46.1 µM],–
COc1cc(OC)cc(C(=O)Nc2ccccc2C(=O)NC2CC2)c1,-10.4%,–
CSCC[C@H](NC(=O)[C@H](Cc1ccccc1)n1c(=O)[nH]c2ccccc2c1=O)C(=O)N1CCC[C@@H]1C(=O)O,-4.21%,–
CN1/C(=C\C=C(/C#N)C(=O)Nc2ccc(Cl)cc2)C(C)(C)c2ccccc21,–,4.98 µM (active)
CN1C(=O)C(O)(C2COC(C)(C)CC2=O)c2cc(Br)ccc21 (configuration not stated),-6.11%,–
CC(NC(=S)Nc1cccc(C(F)(F)F)c1)C(C)(C)C (configuration not stated),13.5% [at 46.1 µM],–
COc1cc(OC)cc(C(=O)Nc2ccc(N3CCN(C(=O)c4cccs4)CC3)cc2)c1,-1.42%,–
COc1cc(Cl)c(C)cc1Nc1nc2ccccc2nc1NS(=O)(=O)c1ccccc1,–,16.4 µM (active)
C/C(=N\NC(=O)c1c(Cl)c(C)nn1C)c1ccc(NC(=O)C2CCC2)cc1,-3.25%,–
O=[N+]([O-])c1ccc(/C=C/C2=NN(c3ccccc3)C(c3ccco3)C2)o1 (configuration not stated),–,3.66 µM (active)
COc1ccc(N/C=C/c2nc(SC)nnc2C)cc1,-23.1% [at 46.1 µM],–
COc1ccc(-c2cc(-c3nnc(COC(=O)c4ccncc4)o3)c3ccccc3n2)cc1OC,3.73% [at 46.1 µM],–
CSc1ccc(C2NC(=O)c3ccccc3N2)cc1 (configuration not stated),-4.95%,–
CCCC(=O)NC(c1ccc(OC)cc1)c1ccc2cccnc2c1O (configuration not stated),2.17% [at 46.1 µM],–
Cc1noc(C)c1COc1ccc(C(=O)NNC(=O)c2ccccc2)cc1,-5.2%,–
Cc1cccc(N2CCN(Cc3cn(C)nc3-c3ccccc3F)CC2)n1,-2.89%,–
Cc1ccc(NC(=O)CSc2ccccc2NC(=O)c2cccc(Cl)c2)cc1Cl,2.74% [at 46.1 µM],–
